Assay results as given in PubChem BioAssay AID2174 (The Scripps Research Institute Molecular Screening Center, 2009).
Hit rate of the full screen: of about 320,000 compounds, about 500 (0.16%) were called active. The sample as a whole holds a higher share of actives than the screen did. A number with no mark means an inactive call.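 The calls were made as follows: active = inhibition above the mean of all tested compounds plus 3 SD, set per campaign (cut at about 14% in these data); inactive = the rest.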

molecular target: Acyl-protein thioesterase 1 (Homo sapiens) (UniProt O75608); assay: inhibition of human lysophospholipase 1 – biochemical, fluorescence polarization, FP-Rh probe ABPP, counter-screen for PME1 inhibitor project, primary screen (AID 2174); details: recombinant LYPLA1, FP-Rh probe fluorescence polarization; at 5.9 µM; active compounds read high;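 also: inhibitors block serine hydrolase probe labeling of LYPLA1 so polarization falls; 0% = enzyme with DMSO and 100% = wells lacking LYPLA1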
Sequence (O75608 whole entry, looked up): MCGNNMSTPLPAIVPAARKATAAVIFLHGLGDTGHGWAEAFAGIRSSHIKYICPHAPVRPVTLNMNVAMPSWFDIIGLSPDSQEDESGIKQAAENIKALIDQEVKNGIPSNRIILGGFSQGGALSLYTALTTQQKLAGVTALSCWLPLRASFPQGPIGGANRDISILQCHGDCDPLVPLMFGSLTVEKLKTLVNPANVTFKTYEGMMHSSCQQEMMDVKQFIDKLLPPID

Compared with `COc1ccc(C2CC(c3cccs3)Nc3nnnn32)cc1` (stereo not given), `O=C(COc1ccc2ccccc2c1)N1CCN(C(=O)c2cccs2)CC1` is higher in inhibition: 0.92% for the first, 1.27% for the second.

Going from `CN(Cc1ccc(F)cc1Cl)S(=O)(=O)c1cccs1` to `COc1ccccc1N1CCN(C(=O)c2ccc(Cl)c(S(=O)(=O)N3CCCC3)c2)CC1`, the inhibition falls from 4.05% to 1.54%.

Compared with `O=C(/C=C/c1cccc(C(F)(F)F)c1)N1CCN(c2ccccn2)CC1`, `CCOc1ccc(C(=O)NCC(=O)N2CCN(c3ccc(C(F)(F)F)cn3)CC2)cc1` is higher in inhibition: -2.76% for the first, 2.56% for the second.

Going from `Cc1cc(OCC(=O)N2CCN(c3ncccn3)CC2)ccc1Cl` to `Cc1[nH]c2ccc(C(=O)N3CCN(C)CC3)cc2c1C`, the inhibition rises from -2.47% to 2.14%.

First: Cc1ccc(CNC(=O)CCNS(=O)(=O)c2ccc(Br)s2)cc1
Second: COC(=O)c1ccc(CSc2ccc(S(=O)(=O)N3CCCCC3)cn2)cc1
The inhibition of the first is higher: 0.04% for the first, -1.32% for the second.

Compared with `CCOc1ccc(-n2cnnn2)cc1S(=O)(=O)N1CCC(C)CC1C` (stereo not given), `CCOc1ccc2ccccc2c1/C=N/NC(=O)c1c(C)cc(C)[nH]c1=O` is lower in inhibition: 3.81% for the first, -5.43% for the second.

Going from `COc1ccc(CCNC(=O)CSc2nc(-c3ccc(OC)c(OC)c3)ccc2C#N)cc1` to `CCCCCOc1ccc(/C=C/C(=O)NCCc2nc3ccccc3[nH]2)cc1OC`, the inhibition rises from -12.1% to -8.82%.

First: O=C(O)c1ccccc1NC(=S)NC(NC(=O)c1ccccc1[N+](=O)[O-])C(Cl)(Cl)Cl (stereo not given)
Second: COc1ccccc1C(=O)NC(CCSC)C(=O)NNC(=O)c1ccccc1C (stereo not given)
The inhibition of the first is higher: 2.28% for the first, 2.08% for the second.

First: Cc1ccccc1Nc1nc(N)nc(CSc2ccccc2)n1
Second: CCN(CC(=O)Nc1c(F)cccc1F)C(=O)c1ccc(S(=O)(=O)N2CCCCC2)cc1
The inhibition of the first is lower: -4.27% for the first, 0.21% for the second.

Going from `O=C1COc2ccc(NC(=O)N3CCN(c4ccc(F)cc4)CC3)cc2N1` to `NC(=O)C1(N2CCCCC2)CCN(C2CC(=O)N(Cc3ccc(N4CCCC4=O)cc3)C2=O)CC1` (stereo not given), the inhibition rises from -0.21% to 2.22%.

First: COc1cccc(NC(=S)NC(=O)c2c(Cl)c(C)nn2C)c1
Second: COc1ccccc1C(=O)NC(CCSC)C(=O)N1CCN(C(C)=O)CC1 (stereo not given)
The inhibition of the first is lower: -3.22% for the first, -1.6% for the second.

`COCCNc1nc2nonc2nc1N1CCCC1c1nccs1` (stereo not given) gave an inhibition of 1.24%.

In the case of `CCOc1ccccc1N1CCN(C(=O)c2ccc3[nH]c(C)c(C)c3c2)CC1`, the inhibition is reported as 14.2% (active).
With `COc1ccccc1C(=O)NC(CCSC)C(=O)N1CCN(C/C=C/c2ccccc2)CC1` (stereo not given) the inhibition was 18.2% (active).
